# Test results published in the supplement of paper PMC11732987, “Enantioselective OTUD7B fragment discovery through chemoproteomics screening and high-throughput optimisation” (Communications Chemistry, 2025).
# Values without a mark were called inactive.
# Tests used:
# Experiment in all cases: log2 ratio of Biotin-Ahx-Ub-VS probe labelling (fragment/DMSO); higher = less target engagement (more negative = stronger competition), active = hit call of the paper (q ≤ 0.05, log2 ratio ≤ -1)
# Details in all cases: compound concentration: 200 uM; treatment time: 3 h
# [1] = target: T1, USP19 (UniProt O94966)
# T1 sequence (whole entry): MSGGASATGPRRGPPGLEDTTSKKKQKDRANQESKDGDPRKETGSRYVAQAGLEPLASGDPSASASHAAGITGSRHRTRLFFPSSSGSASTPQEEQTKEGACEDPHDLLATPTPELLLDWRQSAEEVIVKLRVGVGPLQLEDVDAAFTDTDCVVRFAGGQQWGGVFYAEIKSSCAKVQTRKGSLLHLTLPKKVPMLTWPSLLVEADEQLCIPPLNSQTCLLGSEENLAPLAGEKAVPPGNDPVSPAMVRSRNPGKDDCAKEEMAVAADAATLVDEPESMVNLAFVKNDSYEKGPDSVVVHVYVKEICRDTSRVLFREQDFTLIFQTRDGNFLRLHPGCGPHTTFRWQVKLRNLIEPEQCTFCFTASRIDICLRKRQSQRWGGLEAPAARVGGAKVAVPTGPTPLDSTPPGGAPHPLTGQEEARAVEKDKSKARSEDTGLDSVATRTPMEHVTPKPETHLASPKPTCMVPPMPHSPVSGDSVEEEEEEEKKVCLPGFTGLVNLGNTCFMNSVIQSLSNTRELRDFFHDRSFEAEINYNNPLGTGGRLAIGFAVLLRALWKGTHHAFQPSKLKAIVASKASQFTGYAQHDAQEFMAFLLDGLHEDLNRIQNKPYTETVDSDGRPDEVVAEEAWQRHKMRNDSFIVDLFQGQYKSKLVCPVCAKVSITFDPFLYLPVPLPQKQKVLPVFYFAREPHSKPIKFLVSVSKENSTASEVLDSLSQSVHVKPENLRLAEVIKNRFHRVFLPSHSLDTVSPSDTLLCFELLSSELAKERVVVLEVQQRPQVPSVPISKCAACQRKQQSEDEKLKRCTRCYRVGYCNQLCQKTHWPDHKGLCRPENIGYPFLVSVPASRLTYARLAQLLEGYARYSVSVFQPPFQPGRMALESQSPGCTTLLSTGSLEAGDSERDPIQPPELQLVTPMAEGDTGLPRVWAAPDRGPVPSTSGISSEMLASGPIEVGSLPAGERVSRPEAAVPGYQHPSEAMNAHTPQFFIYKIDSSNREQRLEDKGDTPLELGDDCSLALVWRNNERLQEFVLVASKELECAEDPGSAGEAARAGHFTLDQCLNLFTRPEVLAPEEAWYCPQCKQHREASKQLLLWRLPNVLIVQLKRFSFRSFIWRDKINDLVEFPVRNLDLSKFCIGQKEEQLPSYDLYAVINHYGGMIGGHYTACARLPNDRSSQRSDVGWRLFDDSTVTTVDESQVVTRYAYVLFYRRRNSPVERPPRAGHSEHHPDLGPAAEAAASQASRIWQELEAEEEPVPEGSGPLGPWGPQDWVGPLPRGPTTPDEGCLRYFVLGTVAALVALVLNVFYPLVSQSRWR
# Outline: (§1)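 Labelled DUBs from HEK293T lysate were NeutrAvidin-enriched, digested with LysC and trypsin, and run by diaPASEF LC-MS/MS. Before that, each 495 µg sample in Tris/CHAPS/IGEPAL buffer with protease inhibitors was treated in triplicate with fragment at 200 µM or vehicle for 3 h, then with Biotin-Ahx-Ub-VS at 0.5 µM final for 1 h. Values are average log2 ratios of fragment over vehicle by unpaired t-test, based on global-median-normalised Spectronaut label-free quantities from proteins with ≥2 unique peptides.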
# [2] = target: USP24 (UniProt Q9UPU5)
# Sequence of USP24 (Q9UPU5 whole entry): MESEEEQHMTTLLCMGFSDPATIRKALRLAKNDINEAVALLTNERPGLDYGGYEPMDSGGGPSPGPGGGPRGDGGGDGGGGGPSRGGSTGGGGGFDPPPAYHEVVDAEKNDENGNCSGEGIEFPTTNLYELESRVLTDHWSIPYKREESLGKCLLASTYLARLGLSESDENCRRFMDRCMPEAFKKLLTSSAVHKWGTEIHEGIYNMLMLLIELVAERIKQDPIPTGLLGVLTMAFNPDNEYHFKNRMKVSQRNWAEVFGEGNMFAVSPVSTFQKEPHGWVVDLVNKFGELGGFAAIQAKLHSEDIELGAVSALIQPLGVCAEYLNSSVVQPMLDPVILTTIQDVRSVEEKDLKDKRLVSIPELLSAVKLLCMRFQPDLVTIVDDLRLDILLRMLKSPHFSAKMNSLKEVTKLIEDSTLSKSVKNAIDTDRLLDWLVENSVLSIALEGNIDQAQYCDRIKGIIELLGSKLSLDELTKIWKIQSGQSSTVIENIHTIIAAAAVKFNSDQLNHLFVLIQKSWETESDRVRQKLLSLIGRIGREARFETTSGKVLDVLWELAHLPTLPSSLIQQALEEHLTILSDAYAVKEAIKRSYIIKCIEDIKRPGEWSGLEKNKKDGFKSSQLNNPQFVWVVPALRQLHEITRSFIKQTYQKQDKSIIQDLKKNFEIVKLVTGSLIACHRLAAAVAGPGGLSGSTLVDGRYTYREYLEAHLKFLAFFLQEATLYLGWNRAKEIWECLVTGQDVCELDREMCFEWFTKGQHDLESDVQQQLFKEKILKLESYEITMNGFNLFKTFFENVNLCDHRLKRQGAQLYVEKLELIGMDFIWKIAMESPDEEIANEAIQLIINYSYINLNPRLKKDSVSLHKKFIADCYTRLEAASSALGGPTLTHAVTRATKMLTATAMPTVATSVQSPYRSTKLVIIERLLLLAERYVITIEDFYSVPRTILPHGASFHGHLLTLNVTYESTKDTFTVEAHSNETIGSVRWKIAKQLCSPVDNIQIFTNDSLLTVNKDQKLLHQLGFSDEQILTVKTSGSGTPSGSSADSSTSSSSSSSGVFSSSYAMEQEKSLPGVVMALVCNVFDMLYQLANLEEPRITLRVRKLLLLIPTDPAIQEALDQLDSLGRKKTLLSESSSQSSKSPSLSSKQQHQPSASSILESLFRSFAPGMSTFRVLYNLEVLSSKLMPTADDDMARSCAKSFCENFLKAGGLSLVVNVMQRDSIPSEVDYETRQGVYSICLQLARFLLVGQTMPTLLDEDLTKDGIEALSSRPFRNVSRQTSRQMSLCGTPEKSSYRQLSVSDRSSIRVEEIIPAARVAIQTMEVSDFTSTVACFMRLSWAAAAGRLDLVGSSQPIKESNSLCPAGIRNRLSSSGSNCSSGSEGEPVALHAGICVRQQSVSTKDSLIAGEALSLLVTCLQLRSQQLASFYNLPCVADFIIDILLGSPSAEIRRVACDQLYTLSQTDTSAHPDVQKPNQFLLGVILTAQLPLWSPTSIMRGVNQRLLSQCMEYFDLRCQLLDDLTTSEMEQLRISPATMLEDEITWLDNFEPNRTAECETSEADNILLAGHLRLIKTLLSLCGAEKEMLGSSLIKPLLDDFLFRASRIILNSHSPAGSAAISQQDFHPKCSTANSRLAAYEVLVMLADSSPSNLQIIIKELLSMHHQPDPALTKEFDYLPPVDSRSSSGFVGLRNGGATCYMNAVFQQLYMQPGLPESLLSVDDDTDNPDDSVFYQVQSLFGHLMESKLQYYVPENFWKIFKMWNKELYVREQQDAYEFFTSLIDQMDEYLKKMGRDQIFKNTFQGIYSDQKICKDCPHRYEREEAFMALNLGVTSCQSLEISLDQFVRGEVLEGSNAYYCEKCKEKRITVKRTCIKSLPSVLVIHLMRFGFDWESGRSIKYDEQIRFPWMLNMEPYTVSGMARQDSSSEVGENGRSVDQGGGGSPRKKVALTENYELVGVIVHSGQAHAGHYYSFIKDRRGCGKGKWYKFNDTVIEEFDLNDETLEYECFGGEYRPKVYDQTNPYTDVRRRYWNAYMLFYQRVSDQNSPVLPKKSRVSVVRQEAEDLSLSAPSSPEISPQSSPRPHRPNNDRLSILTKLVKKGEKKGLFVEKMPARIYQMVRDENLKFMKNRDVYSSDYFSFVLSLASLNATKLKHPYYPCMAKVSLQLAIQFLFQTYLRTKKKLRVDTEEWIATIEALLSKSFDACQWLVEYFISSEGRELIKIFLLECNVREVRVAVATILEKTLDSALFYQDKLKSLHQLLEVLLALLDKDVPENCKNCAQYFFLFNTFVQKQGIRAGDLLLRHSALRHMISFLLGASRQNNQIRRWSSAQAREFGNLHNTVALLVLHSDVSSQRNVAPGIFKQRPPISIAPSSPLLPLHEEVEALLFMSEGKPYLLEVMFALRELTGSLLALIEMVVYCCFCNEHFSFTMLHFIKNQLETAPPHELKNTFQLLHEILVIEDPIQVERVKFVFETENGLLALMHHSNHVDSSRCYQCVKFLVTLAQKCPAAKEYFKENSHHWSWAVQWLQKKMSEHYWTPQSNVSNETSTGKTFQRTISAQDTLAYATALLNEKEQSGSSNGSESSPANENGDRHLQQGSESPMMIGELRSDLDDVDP
# Outline: as §1
# [3] = target: T2, USP25 (UniProt Q9UHP3)
# T2 sequence (whole entry): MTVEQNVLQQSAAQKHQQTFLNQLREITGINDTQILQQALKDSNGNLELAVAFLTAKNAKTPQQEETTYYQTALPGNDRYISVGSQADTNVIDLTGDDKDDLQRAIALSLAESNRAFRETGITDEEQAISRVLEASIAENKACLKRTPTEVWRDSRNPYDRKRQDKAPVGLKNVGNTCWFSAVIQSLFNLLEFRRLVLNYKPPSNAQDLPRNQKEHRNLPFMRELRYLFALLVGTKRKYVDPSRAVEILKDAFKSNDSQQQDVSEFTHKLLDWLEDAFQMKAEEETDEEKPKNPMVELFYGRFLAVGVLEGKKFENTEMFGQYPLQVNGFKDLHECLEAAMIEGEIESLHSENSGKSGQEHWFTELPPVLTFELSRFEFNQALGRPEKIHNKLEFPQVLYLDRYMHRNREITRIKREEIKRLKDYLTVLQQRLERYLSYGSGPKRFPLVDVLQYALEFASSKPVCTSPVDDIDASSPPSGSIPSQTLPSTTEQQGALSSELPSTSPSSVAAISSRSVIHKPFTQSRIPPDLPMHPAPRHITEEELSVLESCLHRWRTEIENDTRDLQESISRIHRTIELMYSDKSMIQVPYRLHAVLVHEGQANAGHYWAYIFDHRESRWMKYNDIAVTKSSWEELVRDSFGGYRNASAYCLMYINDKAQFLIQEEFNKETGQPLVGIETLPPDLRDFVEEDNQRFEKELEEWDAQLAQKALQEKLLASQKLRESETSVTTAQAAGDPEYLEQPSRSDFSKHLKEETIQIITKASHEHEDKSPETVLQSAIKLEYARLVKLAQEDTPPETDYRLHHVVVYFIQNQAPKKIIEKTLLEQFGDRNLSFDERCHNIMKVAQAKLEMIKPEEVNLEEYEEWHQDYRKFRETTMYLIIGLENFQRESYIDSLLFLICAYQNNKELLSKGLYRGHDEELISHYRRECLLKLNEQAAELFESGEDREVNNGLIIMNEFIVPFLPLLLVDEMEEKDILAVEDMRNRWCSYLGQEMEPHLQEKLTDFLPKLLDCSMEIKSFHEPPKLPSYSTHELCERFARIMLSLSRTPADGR
# Outline: as §1
# [4] = target: T3, USP28 (UniProt Q96RU2)
# T3 sequence (whole entry): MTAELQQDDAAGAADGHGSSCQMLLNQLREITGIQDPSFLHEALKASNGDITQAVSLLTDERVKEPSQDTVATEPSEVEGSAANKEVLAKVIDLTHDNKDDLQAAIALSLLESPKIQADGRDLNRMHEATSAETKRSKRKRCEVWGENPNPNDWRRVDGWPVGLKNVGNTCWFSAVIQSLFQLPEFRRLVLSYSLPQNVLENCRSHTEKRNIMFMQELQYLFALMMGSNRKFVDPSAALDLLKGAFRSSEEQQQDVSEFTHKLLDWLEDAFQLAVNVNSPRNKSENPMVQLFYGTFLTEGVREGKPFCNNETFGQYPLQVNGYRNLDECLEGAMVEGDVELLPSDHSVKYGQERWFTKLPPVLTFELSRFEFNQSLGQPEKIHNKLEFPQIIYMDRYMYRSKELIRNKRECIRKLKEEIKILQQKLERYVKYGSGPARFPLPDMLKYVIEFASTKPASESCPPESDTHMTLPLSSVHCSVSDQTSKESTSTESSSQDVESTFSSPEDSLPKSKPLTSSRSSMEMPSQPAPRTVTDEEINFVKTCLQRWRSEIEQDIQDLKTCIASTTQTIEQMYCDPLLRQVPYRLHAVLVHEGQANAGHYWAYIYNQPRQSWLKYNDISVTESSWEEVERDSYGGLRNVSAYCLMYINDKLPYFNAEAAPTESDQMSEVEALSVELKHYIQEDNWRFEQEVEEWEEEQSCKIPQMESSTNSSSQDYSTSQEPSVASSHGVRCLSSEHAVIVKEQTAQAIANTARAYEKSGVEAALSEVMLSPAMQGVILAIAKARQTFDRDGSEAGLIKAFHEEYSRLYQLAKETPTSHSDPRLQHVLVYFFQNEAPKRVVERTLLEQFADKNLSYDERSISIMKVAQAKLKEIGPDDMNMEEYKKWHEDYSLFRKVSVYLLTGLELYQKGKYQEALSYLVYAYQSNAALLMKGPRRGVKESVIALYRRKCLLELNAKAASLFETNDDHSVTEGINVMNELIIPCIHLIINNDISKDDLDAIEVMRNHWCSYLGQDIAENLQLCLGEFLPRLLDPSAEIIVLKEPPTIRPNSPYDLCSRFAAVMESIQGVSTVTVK
# Outline: as §1
compound,measurement,setting,value
Cc1n[nH]c2c1CN(C(=O)CCl)CC2,log2 ratio of Biotin-Ahx-Ub-VS probe labelling,[1],-1.23 (active)
same,log2 ratio of Biotin-Ahx-Ub-VS probe labelling,[2],-1.26 (active)
same,log2 ratio of Biotin-Ahx-Ub-VS probe labelling,[3],-0.783
same,log2 ratio of Biotin-Ahx-Ub-VS probe labelling,[4],-1.29 (active)
